Source: PubChem BioAssay AID1508625 (Wald Lab, School of Medicine, Case Western Reserve …, 2021)

Test: small molecules boosting NK-mediated OVCAR3 lysis – imaging, primary NK cells, calcein-AM imaging, primary screen (AID 1508625);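 further: compound given to NK cells 16 h before adding targets at 1.5 to 1 ratio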;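 on z-score: more negative robust z means stronger NK killing of tumor cells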
Settings: OVCAR3 lysis by primary NK cells, at 5 µM; z-score: measured here: robust Z-score, single-point normalisation

SMILES | corrected activity, negative = more killing [%] | z-score
CCOCCCNC(=O)c1ccc(N2CCCC2=O)cc1 | -4.67 | -1.26
COCCN(CCOC)C(=O)c1cc2c(=O)n3ccccc3nc2s1 | -1.77 | -0.502
c1ccc(-c2ccccc2OCCN2CCNCC2)cc1 | 1.89 | 1.05
C=CCn1c(=S)[nH]c2cc(C(=O)Nc3cccc(C(F)(F)F)c3)ccc2c1=O | -6.01 | -1.91
CC(C(=O)NCCCN1CCOCC1)c1ccc([N+](=O)[O-])cc1 (stereo not given) | -5.52 | -3.07
COc1ccccc1NC(=O)c1ccccc1NC(=O)c1ccc(F)cc1 | -2.61 | -1.45
Cc1cc([N+](=O)[O-])ccc1N=Cc1ccc(Br)s1 | -2.22 | -0.944
CS(=O)(=O)N(CC(=O)N1CCOCC1)c1ccc2c(c1)OCCO2 | -1.8 | -1
CC(=NNC(=S)Nc1cccc(C)c1)c1cccc(N)c1 | -5.28 | -2.08
CCn1cnc2sc(C(=O)Nc3cccc([N+](=O)[O-])c3)c(C)c2c1=O | -2.56 | -0.931
CCCCN(C)C(=O)c1cc2c(=O)n3cccc(C)c3nc2s1 | -6.29 | -1.78
CCCCOc1ccc(C(=O)N2CCN(C(=O)N(C)C)CC2)cc1 | -0.23 | -0.128
N#Cc1ccccc1NC(=O)CSc1nnc(N)s1 | 2.04 | 0.632
CCCCn1c(=S)[nH]c2cc3ccccc3cc2c1=O | -1.52 | -0.403
Cc1cc(OCCN2CCCCCC2)ccc1[N+](=O)[O-] | -3.28 | -1.82
CCN(C(=O)c1cc2c(=O)n3cccc(C)c3nc2s1)c1ccccc1 | -6.23 | -1.77
CCOC(=O)c1ccc(CN(Cc2ccc(F)cc2)S(=O)(=O)c2cccc(Cl)c2)cc1 | -6.34 | -1.71
Nc1cc(OC(=O)c2ccccc2Br)nn1S(=O)(=O)c1ccccc1 | -1.18 | -0.375
COc1ccc2nc3oc(C(=O)NCCc4ccc(Cl)cc4)cc3cc2c1 | -5.81 | -1.43
C=CCn1c(-c2ccc3[nH]c(C)c(C)c3c2)n[nH]c1=S | -6.13 | -2.23
COc1ccccc1CNCc1ccccn1 | -2.41 | -0.766
COc1ccccc1CNC(=O)CCS(=O)(=O)Cc1ccccc1C | -4.37 | -1.18
Cn1c(SCc2c[nH]c3cc([N+](=O)[O-])ccc23)nc2sc3c(c2c1=O)CCCC3 | -1.25 | -0.47
CC(=O)Nc1ccc(-n2c(C)ccc2C)c(C(=O)O)c1 | -2.26 | -1.01
Cc1c(Cl)cccc1N=Cc1ccc(O)cc1 | -1.33 | -0.563

SMILES | corrected activity, negative = more killing [%] | z-score
CCC(C)NC(=O)c1ccc2c(=O)n(CCN(CC)CC)c(=S)[nH]c2c1 (stereo not given) | -4.1 | -1.09
CC(=O)Nc1ccc(N2C(=O)C3C4CC(C(Br)C4Br)C3C2=O)cc1 (stereo not given) | -2.24 | -0.796
Cc1nn2c(N)cc(-c3ccccc3)nc2c1-c1ccccc1 | -0.835 | -0.365
COc1ccc(OCCCN2CCc3ccccc3C2)cc1 | -4.65 | -2.58
Cc1nc2sccn2c1C(=O)NN=Cc1ccc(C(C)C)cc1 | -4.02 | -1.71
CCOc1ccc(S(=O)(=O)Nc2ccc(Cl)cc2)c2cccnc12 | -3.11 | -0.989
CC1CCC(NC2CCCc3c2[nH]c2ccc([N+](=O)[O-])cc32)CC1 (stereo not given) | 3.89 | 1.7
COc1ccc(NC(=O)NCc2ccncc2)cc1 | -2.54 | -1.41
Clc1ccc(CSc2ncnc3c2oc2ccccc23)cc1 | -4.09 | -1.16
O=C(c1oc(=O)c2ccccc2c1-c1ccccc1)N(CCc1ccccc1)Cc1ccccc1 | -5.06 | -1.24
COc1ccc(-c2nn(-c3ccccc3)cc2C(=O)OCc2ccccc2)cc1 | -2.27 | -1.22
O=C1c2ccccc2C(=O)N1C1C(=O)N(c2cccc(C(F)(F)F)c2)C1c1ccc(F)cc1 (stereo not given) | -1.28 | -0.397
COc1ccc(-c2csc(Nc3ncccn3)n2)cc1OC | -2.57 | -1.15
N#CCCCSc1nnnn1-c1ccccc1 | -7.28 | -2.25
CCCC(=O)Nc1cc(-c2nc3ccc(C)cc3o2)ccc1Cl | -2.67 | -1.43
O=C(Cn1cnc2ccccc2c1=O)NCCC(=O)NC1CCCCCC1 | -3.69 | -1.17
O=C(Oc1cccc(NC(=O)c2ccccc2Cl)c1)c1ccc(Cl)c(S(=O)(=O)N2CCCCC2)c1 | -3.19 | -1.2
COc1cc(C=C2C=C(c3ccc(C)cc3)OC2=O)cc(OC)c1OC | -0.351 | -0.181
O=C(NCCc1ccccc1Cl)C1CC(=O)N(C2CCCCC2)C1 (stereo not given) | -2.73 | -1.04
Clc1ccccc1[C@@H]1Nc2ccccc2[C@@H]2C=CC[C@@H]21 | -1.75 | -0.523
CCOc1ccc(S(=O)(=O)Nc2ccc(OC(F)(F)F)cc2)c2cccnc12 | -1.89 | -0.602
Cc1ccccc1N1C(=O)c2ccc(C(=O)Nc3cccc([N+](=O)[O-])c3)cc2C1=O | -3.72 | -1.15
Cc1cc(C)c(C=Nc2ccc(-c3ccccc3[N+](=O)[O-])cc2)c(C)c1 | -4.49 | -1.91
C=CCN1C(=O)C(=Cc2ccc(OCc3ccccc3Cl)c(OC)c2)SC1=S | -6.24 | -1.98
COC(=O)c1ccc(COC(=O)c2cnccn2)cc1 | -1.44 | -0.802

SMILES | corrected activity, negative = more killing [%] | z-score
CC(Oc1cccc(Cl)c1)C(=O)NC1CC(C)(C)NC(C)(C)C1 (stereo not given) | 0.623 | 0.347
COC(=O)c1ccc(CN2CCN3CCCC3C2C2CCCCC2)cc1 (stereo not given) | -2.78 | -1.21
O=C(CCCN1C(=O)c2cccc3cccc(c23)C1=O)NCCO | -1.75 | -0.651
Brc1ccc(-c2noc(CSc3ccccc3)n2)cc1 | -0.336 | -0.187
Cc1cc(C)nc(N=C(N)Nc2cccc(F)c2)n1 | 0.14 | 0.0433
Cc1n[nH]c(C)c1CCC(=O)NN=Cc1ccccc1O | -1.49 | -0.652
CCCn1c(C)nc2c(=O)oc3ccccc3c21 | 3.04 | 0.943
CC(=O)c1cccc(NC(=O)c2ccc(NS(=O)(=O)c3ccccc3)cc2)c1 | -4.58 | -1.71
CC1=C(C(=O)OC(C)C(C)(C)C)C(c2ccccc2)NC(=O)N1 (stereo not given) | -4.55 | -1.71
CCCOc1ccc(C(=O)Nc2ccc3nn(-c4ccc(OCC)cc4)nc3c2)cc1 | -3.37 | -1.2
CC(C)(C)c1ccc(C(=O)Nc2ccc(Cl)c(NC(=O)c3ccccc3)c2)cc1 | -4.21 | -1.49
COc1ccccc1CNC(=O)C(C)Oc1cccc(Cl)c1 (stereo not given) | -1.41 | -0.785
Cc1nnc(NC(=O)CSc2nc3c(c(=O)n2-c2ccccc2)SCC3)s1 | -0.367 | -0.0912
Cc1oc2c(C)c3oc(=O)c(C)c(C)c3cc2c1-c1ccccc1 | -1.87 | -0.558
Cn1c(SCC(=O)Nc2cc(C(F)(F)F)ccc2Cl)nc2c([nH]c3ccccc32)c1=O | -6.37 | -1.58
CCCCC1(CC(=O)N2CCOCC2)C(=O)N(c2ccccc2)N(c2ccccc2)C1=O | -2.63 | -0.786
CCOC(=O)c1ccc(NC(=O)c2cnc3n(c2=O)CCS3)cc1 | -6.64 | -2.11
COc1cccc(-c2nnc(-c3ccc([N+](=O)[O-])cc3)o2)c1 | 1.18 | 0.417
CCN(C(=O)c1cc2cc3ccc(OC)cc3nc2o1)c1cccc(C(F)(F)F)c1 | -3.66 | -0.898
Cc1cc(C)cc(NC(=O)c2ccccc2OCC(=O)N2CCc3ccccc32)c1 | -2.33 | -1.3
Cn1c(=O)c2c(nc(Oc3ccc(Cl)cc3)n2Cc2ccccc2Br)n(C)c1=O | -3.02 | -0.9
O=C1c2ccccc2C(=O)N1CCCCCCN1CCN(c2cccc(Cl)c2)CC1 | -4.02 | -0.848
CCC(=O)c1ccc(OCC(=O)O)c(OC)c1 | -0.458 | -0.171
O=C(CCCn1c(=S)[nH]c2cc3c(cc2c1=O)OCO3)NC1CC1 | -7.46 | -1.98
Cc1ccccc1OCC(=O)Nc1c[nH]c(=O)[nH]c1=O | -0.837 | -0.363
